The list shows a part of the results. Inconclusive results are not listed. The source made the active and inactive calls.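 How the source made its calls: active means compound lowering PGC-1a expression with fitted half-maximal concentration at most twice its top tested dose; inconclusive means flat curve with moderate opposite-direction effect, or poor fit; inactive means the rest.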

A short description of this assay: suppression of PGC-1a mRNA in primary hepatocytes, dose response, PGC-1a acetylation activator project, cell-based, primary mouse hepatocytes, RT-qPCR, cherry-pick (AID 743467).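 Further: 0% = neutral control wells median and 100% = positive control wells median.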 As to conditions: PGC-1a mRNA qPCR, forskolin, top dose 26 µM, hits give high values; at 26 µM unless noted.
In the case of `Cc1ccc(OCC(=O)NCCCNC(=O)c2cccnc2)cc1C`, the max activity (PGC-1a expression decrease) was 111% (inactive).

Consider `O=C(NCc1ccccc1)C(c1ccccc1)N(C(=O)c1csnn1)c1ccc(F)cc1` (centres undefined), for which the max activity (PGC-1a expression decrease) was 114% [at 8 µM] (inactive).

Turning to `Cc1cc(C)c2c(-n3cccc3)c(C(=O)NNS(=O)(=O)c3ccc(F)cc3)sc2n1`, the max activity (PGC-1a expression decrease) was 82.5% [at 8 µM] (inactive). For `CC(C)CCNc1nc(N2CCCC2)c2c(c1C#N)CCN(C)C2` the value was 56.4% (inactive); for `COc1ccc(-n2nnnc2CNC(=O)c2ccc3ccccc3c2)cc1`, 86.6% [at 0.0038 µM] (inactive); for `O=C(NCCC1CCCCN1S(=O)(=O)c1cccs1)C(=O)Nc1ccc(F)cc1F` (centres undefined), 63.6% (inactive). Then `Cc1cc(C(=O)NNS(=O)(=O)c2ccccc2C(F)(F)F)nn1C(C)(C)C`, with 22.5% [at 0.0012 µM] (inactive).

As to `COc1ccc(Nc2nnc(C)c3ccccc23)cc1`, the max activity (PGC-1a expression decrease) is 52.1% (inactive).

For `O=S(=O)(NCc1ccccc1Br)c1ccccc1Br`, the max activity (PGC-1a expression decrease) is 65.1% (inactive).

For `CCOc1ccccc1CN1CCN(C2CCC2)CC1CCO` (centres undefined), the max activity (PGC-1a expression decrease) is 28.9% [at 8 µM] (inactive). For `CCOC(=O)c1c(-c2ccc(C)cc2C)csc1NC(=O)CSc1nnnn1C` the value was 87% [at 8 µM] (inactive); for `CCC(C)(C)n1nnnc1C(c1ccccc1OC)N1CCSCC1` (centres undefined), 74.7% (inactive); for `CCCCC(=O)Nc1ccc(C(=O)NCCCn2ccnc2)cc1`, 68.4% [at 0.011 µM] (inactive). Then `CCOC(=O)c1c(NC(=O)CSc2cn(CC)c3ccccc23)sc2c1CCC2`, with 60.3% (inactive).
